A selection: hits, their analogues and other compounds. The true share with any hit is near 4.6%.
tim23-1 inh – growth inhibitors of tim23-1 mutant yeast, primary screen, luminescence, uHTS. S. cerevisiae tim23-1 growth, BacTiter-Glo luminescence, 24 h. inhibition, % at 20 µM. AID 463212, 2010. hit rate 1.3% among 330,000;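 active = growth inhibition of the mutant yeast at or above 50%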;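 note: temperature-sensitive mutant grown at 25 °C; plate controls were DMSO-treated mutant yeast for no effect and medium wells lacking yeast for full effect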
NLRP3 yeast inh – NALP3 inflammasome inhibitors in reconstituted yeast, primary screen, luminescence, uHTS; hit rate 0.39% among 330,000; inhibition, % at 10 µM; Yeast reconstituted NLRP3/ASC/caspase-1, beta-gal luminescence, 24 h;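 active = inhibition of 50% or more; inactive = inhibition below 50%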;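 note: plate controls were induced DMSO wells for no effect and uninduced yeast grown without galactose for full effect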
SKKanGAS inh – S. pyogenes SKKanGAS growth inhibitors in kanamycin, primary screen, streptokinase expression inhibitor project, SKKanGAS strain, BacTiter-Glo luminescence | 6 h | inhibition, % at 7.5 µM | hit rate 1.3% among 300,000;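 active = mean replicate score, as percent of positive control median, at least 50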;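 note: strain carries kanamycin resistance gene driven by streptokinase promoter and grows in 40 µg/ml kanamycin; loss of luminescence reflects streptokinase promoter inhibition or plain growth inhibition; 0% = median of DMSO wells and 100% = positive control at its reference dose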
tim10-1 inh – growth inhibitors of tim10-1 mutant yeast, primary screen, luminescence, uHTS | S. cerevisiae tim10-1 ts strain growth, BacTiter-Glo, 24 h | hit rate 2.2% among 330,000 | AID 463190, 2010 | inhibition, % at 20 µM;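 active = inhibition of at least 40%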;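 note: mutant grown at 25 °C; 0% = DMSO wells with yeast and 100% = wells holding no yeast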
TIM10 inh – growth inhibitors of isogenic TIM10 control yeast, primary screen, counter-screen for tim10-1 yeast inhibitor project, luminescence, uHTS; S. cerevisiae TIM10 strain growth, BacTiter-Glo luminescence, 24 h; inhibition, % at 10 µM; hit rate 1.4% among 330,000; AID 463195, 2010;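 active = inhibition of 40% or more at the single tested concentration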;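 note: wild-type TIM10 isogenic control strain grown at permissive 25 °C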
tim10-1 confirm – growth inhibitors of tim10-1 mutant yeast, confirmation, single concentration, luminescence, S. cerevisiae. hit rate 56% among 7,400. AID 463213, 2010. inhibition, % at 20 µM. S. cerevisiae tim10-1 ts strain growth, BacTiter-Glo, 24 h. shares compounds with tim10-1 inh;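 active = inhibition of yeast growth at or above a set limit in either of two repeat tests at 20 µM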;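 note: tim10-1 mutant grown at permissive 25 °C to find synthetic lethal compounds; 0% = DMSO yeast wells and 100% = medium wells without yeast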
* hit, by the source's call; nt = not tested or not shown.

SMILES	tim23-1 inh	NLRP3 yeast inh	SKKanGAS inh	tim10-1 inh	TIM10 inh	tim10-1 confirm
S=C(N/N=C/c1ccccc1Cl)Nc1cccc(Cl)c1Cl	30	32	-7	41*	25	16
CCCCOc1cccc(-c2cc(C(=O)NNC(=S)NCC)c3ccccc3n2)c1	11	5	-4	41*	18	37*
CCCc1ccc(-c2c(C)sc(N)c2C#N)cc1	32	18	43	68*	35	49*
COc1ccc(/C=C/C(=O)NCc2cn(C)nc2C)cc1COc1ccc(Br)cc1	23	-5	3	40*	19	11
CC(C)c1cc(C(C)C)c(S(=O)(=O)NNC(=O)c2ccncc2)c(C(C)C)c1	37	-5	9	50*	33	21
O=C(ON=C1CCN(S(=O)(=O)c2ccccc2)CC1)c1ccc(F)cc1	46	-2	-3	52*	37	54*
Cc1ccc2nccc(C(=O)N3CCCC(Nc4ccc(C)c(C)c4)C3)c2c1 (configuration not stated)	1	6	-5	5	11	nt
O=C(CCCN1C(=O)c2ccccc2C1=O)Nc1ccc(S(=O)(=O)N2CCOCC2)cc1	12	-10	-4	14	8	nt
O=[N+]([O-])c1ccccc1OCCNCc1ccccc1	-7	12	-3	-8	2	nt
COc1cc(NC(=O)Cc2ccc(S(=O)(=O)N3CCOCC3)s2)c(OC)cc1Cl	24	-10	1	30	13	nt
CC1CCN(S(=O)(=O)c2cc3c4c(c2)C(C)C(=O)N4CCC3)CC1 (configuration not stated)	12	9	0	-6	16	nt
Cc1ccc(N(C)/N=C/c2ccc(Cl)cc2Cl)nn1	39	12	1	13	-2	nt
O=C(N/N=C/c1ccc([N+](=O)[O-])o1)C(O)c1ccccc1 (configuration not stated)	6	7	27	-8	3	nt
Cc1ccc(-c2csc(NC(=O)CN3CC(C)OC(C)C3)n2)cc1 (configuration not stated)	41	24	-2	40*	26	34*
O=[N+]([O-])c1ccc(Nc2ccc(Cl)cc2)nc1	42	-14	-12	59*	11	42*
Cc1ccc(NC(=S)c2ccncc2)c(C)c1	11	5	0	-8	-32	nt
Cc1nc(N2CCOCC2)nc2c1CCC2	-5	-17	6	5	-1	nt
O=C(CCl)Nc1ncc(S(=O)(=O)c2ccc([N+](=O)[O-])cc2)s1	32	5	nt	16	5	nt
O=C(c1ccc(-c2nnc(-c3ccccc3)o2)cc1)N1CCCCCC1	6	16	0	45*	11	33*
CSc1ccccc1OCc1cc(C(=O)N2CCN(c3ncccn3)CC2)no1	45	16	18	46*	33	29
CC1=NN(c2ccccc2)C(=O)/C1=C\C=C1/N(C)c2ccccc2C1(C)C	-22	42	9	42*	13	19
Cc1ncsc1C(=O)N1CCCC(C(=O)c2ccc3ccccc3c2)C1 (configuration not stated)	21	2	3	14	-4	nt
Cc1cccc(N2CCN(C(=O)/C=C/c3cccs3)CC2)c1C	30	21	-6	23	32	nt
O=C1CC(SCc2nc3ccccc3[nH]2)C(=O)N1c1ccc(F)cc1 (configuration not stated)	26	-4	16	24	22	nt
Cc1ccc(-n2c(SCC(=O)OC(C)C)nnc2-c2ccccn2)cc1	36	8	0	42*	30	35*
SMILES	tim23-1 inh	NLRP3 yeast inh	SKKanGAS inh	tim10-1 inh	TIM10 inh	tim10-1 confirm
CC(C)(C)[C@H]1COC(=O)[C@H](Cc2ccc(F)cc2)CC/C=C/C[C@@H](CC(=O)N[C@H](CO)Cc2ccccc2)C(=O)N1	10	8	nt	0	8	nt
CC(C)(C)OC(=O)N1CCN(C(=O)c2[nH]cnc2C(=O)Nc2cccc(Cl)c2)CC1	-6	21	nt	-1	3	nt
CC(=O)Nc1cccc(Oc2ncnc3scc(-c4ccc(C)cc4)c23)c1	9	-1	-4	42*	20	29*
CCOC(=O)C1CCN(C(=O)CNC(=O)c2nn(-c3ccc(OC)cc3)c(=O)c3ccccc23)CC1	25	1	-2	27	0	nt
Cc1ccc(CC(=O)Nc2nc3ccccc3s2)cc1	29	23	5	44*	18	26
Nc1nc(CCl)nc(Nc2ccccc2)n1	13	-3	2	26	15	nt
COc1cccc(CN2CC(C(=O)NCc3ncc(C)[nH]3)CCC2=O)c1 (configuration not stated)	-12	18	-2	-10	3	nt
COc1ccc(NC(=O)c2c(NC(=O)CNCc3ccco3)sc3c2CCC3)cc1	9	2	8	16	22	nt
CC(C)c1ccc(/C=N/n2c(COc3ccccc3)n[nH]c2=S)cc1	32	37	38	43*	18	21
C/C(=N\NC(=S)NC(C)C)c1ccccc1OC(F)F	26	10	0	41*	25	30*
CCCOC(=O)c1ccc(NS(=O)(=O)c2cccs2)cc1	38	17	-3	54*	30	35*
Cc1ccc(SCCNS(=O)(=O)c2ccc(F)cc2)cc1	36	21	1	41*	-13	15
Cc1ccc2nc(-c3cccc(S(=O)(=O)N4CCCC4)c3)cn2c1	26	-24	-4	-7	8	nt
COc1ccc(C(=O)CSc2nnc(CNc3ccc(C)cc3C)n2Cc2ccco2)cc1	35	11	22	40*	23	24
Fc1ccc(-c2nn3c(C4COc5ccccc5O4)nnc3s2)cc1 (configuration not stated)	25	2	-4	47*	34	43*
NC(=O)CC(NC(=O)Cc1ccc(Cl)cc1)c1ccc(N2CCC(Cc3ccccc3)CC2)c([N+](=O)[O-])c1 (configuration not stated)	5	17	17	-4	4	nt
Cc1cc(SCC(=O)N/N=C/c2ccccc2C(=O)O)c(C)cc1Br	28	3	0	18	3	nt
COc1cc(C2Nc3cccc4cccc(c34)N2)ccc1OC(C)=O	29	4	10	41*	37	39*
CC1CCN(C(=O)c2ccc3c(Cl)c4c(nc3c2)CCCC4)CC1	40	8	-5	47*	8	40*
O=C(Nc1ccccn1)c1csc2c1CCCC2	14	20	2	44*	21	17
CCn1c(-c2cc(-c3ccc(C)c(C)c3)nc3ccccc23)n[nH]c1=S	41	47	12	47*	35	34*
CCCc1cc(C(=O)N(C)CC(=O)Nc2ccc(OCC)c(OCC)c2)sc1C	6	-5	-5	1	-15	nt
Cc1ccc(C(=O)N2CCN(c3cccc(C)c3C)CC2)o1	26	19	4	22	8	nt
O=c1ccn(-c2cccc(C(F)(F)F)c2)nc1-c1ccn(-c2cccc(Cl)c2)n1	15	4	-4	10	4	nt
